This is an account of results in PubChem BioAssay.

The source made the active and inactive calls.

The nature of assay [1]: E. coli DRC41 culture turbidity changes, primary screen, E. coli filamentation inducer project, strain DRC41, OD650, 48 h (AID 1152).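 Note: E. coli MC1000 strain DRC41 lacking acrAB efflux pump and sulA.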 Particulars: E. coli DRC41 (acrAB sulA), higher = more signal, called active from +8 up or from −8 down.
A short description of assay [2]: small-molecule binders of probe aLefty1, primary screen, biochemical, small-molecule microarray, 635/667 nm fluorescence (AID 1153).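 Note: score merges spot fluorescence with signal-to-noise ratio from the scanned slide images.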 Particulars: higher = more signal.
Assay [3] can be described thus: PSAC antagonists in infected red cells, primary screen, cell-based, P. falciparum Indochina, OD700, 1 h (AID 1154). Conditions: P. falciparum Indochina infected RBC osmotic lysis, higher = more signal, called active from +8 up or from −8 down.
The nature of assay [4]: PSAC antagonists in infected red cells, primary screen, cell-based, P. falciparum Indochina, OD700, 2 h (AID 1155).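 Note: lysis reports solute entry through the parasite surface anion channel PSAC; channel blockers reduce lysis of infected cells.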 Particulars: P. falciparum Indochina infected erythrocytes, osmotic lysis OD700; higher = more signal, called active from +8 up or from −8 down.
Assay [5] in a line: osmotic lysis modulators in infected erythrocytes, primary screen, PSAC antagonist project, cell-based, P. falciparum Indochina, OD700, 3 h (AID 1156). Conditions: higher = more signal, called active from +8 up or from −8 down.
Assay [6] can be described thus: PSAC antagonists in infected red cells, primary screen, cell-based, P. falciparum Indochina, OD700, 18 h (AID 1157). Particulars: P. falciparum Indochina infected erythrocytes, osmotic lysis OD700, 18 h; higher = more signal, called active from +8 up or from −8 down.
The nature of assay [7]: modulators of S6 phosphorylation in cells, primary screen, cell-based, A549, cytoblot, luminescence, serum-stimulated (AID 1158).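 Note: serum-stimulated A549 lung adenocarcinoma cells; signal is phosphorylated S6 detected by cytoblot immunostaining with HRP secondary.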 Conditions: A549 phospho-S6 cytoblot, 5 h, higher = more signal.
In assay [8] the target is NADPH oxidase 2 (Homo sapiens) (UniProt P04839). Kind of assay: NOX2-dependent H2O2 signal modulators, primary screen, NOX inhibitor project, cell-based, HEK293-NOX2, PMA-stimulated, Amplex Red fluorescence (AID 1159). Note: test concentration not given here. Particulars: 45 min, higher = more signal, called active from +8 up or from −8 down.
Assay [9] addresses NADPH oxidase 4 (Homo sapiens) (UniProt Q9NPH5). Kind of assay: NOX4-dependent H2O2 signal modulators, primary screen, NOX inhibitor project, cell-based, HEK293-NOX4, tetracycline-induced, Amplex Red fluorescence (AID 1160). Conditions: 45 min, higher = more signal, called active from +8 up or from −8 down.
In assay [10] the target is NADPH oxidase 5 (Homo sapiens) (UniProt Q96PH1). Kind of assay: NOX5-dependent H2O2 signal modulators, primary screen, NOX inhibitor project, cell-based, HEK293-NOX5, Amplex Red fluorescence (AID 1161). Particulars: HEK293-NOX5, ionomycin, 45 min, higher = more signal.
A short description of assay [11]: A549 cell viability effects, profiling panel, calcein-AM fluorescence, 48 h, basal (AID 1162). Note: test concentration not given here. Conditions: higher = more signal.
Assay [12] can be described thus: adipocyte viability effects, profiling panel, cell-based, 3T3-L1 adipocytes, calcein-AM fluorescence, 48 h, basal (AID 1163). Note: test concentration not given here. Conditions: 3T3-L1 adipocytes viability, higher = more signal.
A short description of assay [13]: HepG2 cell viability effects, profiling panel, calcein-AM fluorescence, 48 h, basal (AID 1164). Note: test concentration not given here. Conditions: higher = more signal.
The nature of assay [14]: MM1S cell viability effects, profiling panel, calcein-AM fluorescence, 48 h, basal (AID 1165).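 Note: viability of MM1S multiple myeloma cells under basal unstimulated conditions; test concentration not given here.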 Conditions: higher = more signal.
Assay [15] can be described thus: basal RPMI8226 viability, no added stimulus, profiling panel, cell-based, calcein-AM fluorescence, 48 h, PK04 Diversity Set (AID 1166).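 Note: cells grown under basal conditions without added stimulus; test concentration not given here.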 Conditions: RPMI8226 myeloma viability, higher = more signal.
Assay [16] can be described thus: basal HepG2 mitochondrial membrane potential changes, profiling panel, cell-based, JC-1 fluorescence, 24 h, 100 nL compound (AID 1167). Note: test concentration not given here. Conditions: higher = more signal.
Assay [17] can be described thus: basal 3T3-L1 adipocyte mitochondrial potential changes, profiling panel, cell-based, JC-1 fluorescence, 3T3-L1 adipocytes, 24 h, 100 nL compound (AID 1168). Note: test concentration not given here. Conditions: JC-1 mitochondrial fluorescence, higher = more signal, called active from +8 up or from −8 down.
The nature of assay [18]: basal RPMI8226 mitochondrial membrane potential changes, profiling panel, cell-based, JC-1 fluorescence, 24 h, 100 nL compound (AID 1169). Note: test concentration not given here. Conditions: RPMI8226 myeloma, JC-1 mitochondrial potential fluorescence, higher = more signal.
Assay [19] in a line: basal MM1S mitochondrial membrane potential changes, profiling panel, cell-based, JC-1 fluorescence, 24 h, 100 nL compound (AID 1170). Note: test concentration not given here. Conditions: higher = more signal.
Assay [20] is described as follows: A549 lung cancer cell viability effects, profiling panel, resazurin fluorescence, 24 h, PK04 Diversity Set (AID 1171). Note: test concentration not given here. Conditions: higher = more signal, called active from +8 up or from −8 down.

Chain of NADPH oxidase 4 (Homo sapiens) (Q9NPH5 whole entry, looked up): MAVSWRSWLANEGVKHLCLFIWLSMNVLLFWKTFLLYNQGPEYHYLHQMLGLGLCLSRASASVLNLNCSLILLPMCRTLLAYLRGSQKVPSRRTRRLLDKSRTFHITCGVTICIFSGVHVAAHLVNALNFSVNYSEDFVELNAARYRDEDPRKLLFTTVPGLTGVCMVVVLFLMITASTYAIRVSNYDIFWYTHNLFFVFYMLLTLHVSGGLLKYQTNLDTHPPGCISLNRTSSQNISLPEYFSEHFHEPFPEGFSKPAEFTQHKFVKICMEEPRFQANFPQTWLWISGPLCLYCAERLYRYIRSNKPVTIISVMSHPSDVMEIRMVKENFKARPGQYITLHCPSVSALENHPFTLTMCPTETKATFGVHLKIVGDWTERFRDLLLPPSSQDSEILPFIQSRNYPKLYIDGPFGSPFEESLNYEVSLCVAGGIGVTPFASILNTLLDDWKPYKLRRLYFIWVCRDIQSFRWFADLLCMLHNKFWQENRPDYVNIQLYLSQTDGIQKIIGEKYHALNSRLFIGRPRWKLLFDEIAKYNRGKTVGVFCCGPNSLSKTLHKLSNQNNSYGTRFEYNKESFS
Chain of NADPH oxidase 5 (Homo sapiens) (Q96PH1 whole entry, looked up): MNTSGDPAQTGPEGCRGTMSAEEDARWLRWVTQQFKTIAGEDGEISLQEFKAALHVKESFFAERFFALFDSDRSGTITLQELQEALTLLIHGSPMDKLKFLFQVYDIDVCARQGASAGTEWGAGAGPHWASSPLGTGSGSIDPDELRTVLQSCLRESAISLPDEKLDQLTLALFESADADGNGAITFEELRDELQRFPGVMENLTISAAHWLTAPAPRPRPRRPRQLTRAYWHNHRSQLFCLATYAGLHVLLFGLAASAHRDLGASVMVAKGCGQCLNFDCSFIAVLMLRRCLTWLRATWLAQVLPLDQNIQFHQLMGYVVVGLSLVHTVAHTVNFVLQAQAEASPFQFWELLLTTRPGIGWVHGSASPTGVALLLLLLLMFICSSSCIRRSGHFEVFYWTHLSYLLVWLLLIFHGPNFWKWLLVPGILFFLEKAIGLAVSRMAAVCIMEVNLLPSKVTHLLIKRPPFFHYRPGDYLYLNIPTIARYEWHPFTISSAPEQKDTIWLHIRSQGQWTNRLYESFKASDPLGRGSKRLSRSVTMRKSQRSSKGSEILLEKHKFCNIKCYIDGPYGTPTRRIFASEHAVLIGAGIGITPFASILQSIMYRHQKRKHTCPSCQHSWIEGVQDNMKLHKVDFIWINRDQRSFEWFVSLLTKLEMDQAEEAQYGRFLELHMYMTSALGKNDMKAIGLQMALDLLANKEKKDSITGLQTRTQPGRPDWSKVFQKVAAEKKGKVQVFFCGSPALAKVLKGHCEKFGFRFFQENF
Chain of NADPH oxidase 2 (Homo sapiens) (P04839 whole entry, looked up): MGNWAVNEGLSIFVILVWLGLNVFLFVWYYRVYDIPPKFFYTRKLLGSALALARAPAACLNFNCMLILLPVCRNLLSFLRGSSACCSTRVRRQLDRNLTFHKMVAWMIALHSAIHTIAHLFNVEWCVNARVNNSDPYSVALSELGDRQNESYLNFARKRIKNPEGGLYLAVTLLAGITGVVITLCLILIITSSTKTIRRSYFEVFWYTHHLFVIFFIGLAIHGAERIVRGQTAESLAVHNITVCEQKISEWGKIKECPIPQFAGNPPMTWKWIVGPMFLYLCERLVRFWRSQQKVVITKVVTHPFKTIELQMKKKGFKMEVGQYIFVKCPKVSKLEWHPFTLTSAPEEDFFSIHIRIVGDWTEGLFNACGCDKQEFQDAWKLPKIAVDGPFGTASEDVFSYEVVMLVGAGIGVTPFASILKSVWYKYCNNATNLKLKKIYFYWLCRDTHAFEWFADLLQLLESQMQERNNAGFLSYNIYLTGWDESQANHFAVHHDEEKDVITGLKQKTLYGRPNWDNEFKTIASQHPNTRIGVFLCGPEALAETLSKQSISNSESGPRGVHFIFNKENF

Consider `Cc1ccccc1C(O)C1C=CC2C(=O)N(c3ccccc3)C(=O)C2N1Nc1ccccc1F` (stereo not given), for which the z-score was -1.37 (inactive) in assay [1]; 10.8 (active) in assay [3]; 2.28 (inactive) in [4]; 0.39 (inactive) in assay [5]; 1.1 (inactive) in [6]; -1.16 in assay [7]. Besides, the z-score was -2.02 (inactive) in [8]; -5.43 (inactive) in assay [9]; -3.71 in [10]; 0.569 in assay [11]; -0.522 in assay [12]; -0.157 in assay [13]. Besides, the z-score in [14] was -0.584; in assay [15] it was -0.666; in assay [16], -2.82; in assay [17], -1.49 (inactive); in [18] it was -0.0566; in [19], 0.368. Besides, in [20], the z-score was -0.425 (inactive). The compound further returned a composite z-score in [2] of 0.649.
`CCOC(=O)C1=CC[C@@H](c2ccccc2Cl)N(S(=O)(=O)c2ccc(C)cc2)[C@H]1c1cccc(OC)c1`: the z-score in assay [1] is -1.44 (inactive); in assay [3], 1.23 (inactive); in assay [4], 1.16 (inactive); in assay [5], 0.106 (inactive); in [6], 0.362 (inactive); in [7] it was -0.401. The z-score is 0.78 (inactive) in assay [8]; 0.238 (inactive) in assay [9]; 0.113 in assay [10]; -0.698 in assay [11]; -1.56 in [12]; -0.467 in assay [13]. Further, the z-score is -0.744 in assay [14]; 0.688 in [15]; 0.405 in assay [16]; -1.39 (inactive) in [17]; 0.702 in assay [18]; -0.539 in assay [19]. In addition, the z-score in assay [20] is 0.219 (inactive). The same compound returned a composite z-score in assay [2] of 0.0082.
On to `COCCOC(=O)N1C(=O)[C@@]2(c3cc(C#CCCO)ccc31)[C@H](c1ccccc1OCCO)N1[C@H](c3ccccc3)[C@H](c3ccccc3)OC(=O)[C@H]1[C@@H]2C(=O)N1CCc2cc(OC)c(OC)cc2C1`, for which the z-score is 0.891 (inactive) in assay [1]; 2.43 (inactive) in assay [3]; 1.97 (inactive) in assay [4]; 0.276 (inactive) in [5]; 1.12 (inactive) in [6]; 0.199 in assay [7]. Also, the z-score in assay [8] was 1.15 (inactive); in [9], 1.15 (inactive); in assay [10] it was 0.0359; in assay [11], 1.14; in assay [12] it was 0.251; in assay [13], 1.37. In addition, the z-score was 0.713 in assay [14]; 0.503 in assay [15]; 1.13 in assay [16]; 0.808 (inactive) in assay [17]; -0.361 in [18]; -1.04 in assay [19]. Also, the z-score in assay [20] is 0.646 (inactive). In [2], this compound registered a composite z-score of 0.265.
Turning to `COC(=O)C(CC#Cc1ccc2c(c1)[C@]1(C(=O)N2)[C@H](c2ccc(O)cc2)N2[C@H](c3ccccc3)[C@H](c3ccccc3)OC(=O)[C@H]2[C@@H]1C(=O)N1CCc2cc(OC)c(OC)cc2C1)C(=O)OC`, the z-score was -0.958 (inactive) in assay [1]; 1.4 (inactive) in [3]; 0.923 (inactive) in assay [4]; 0.848 (inactive) in [5]; 0.591 (inactive) in assay [6]; -0.747 in assay [7]. For the same compound, the z-score was 2.05 (inactive) in [8]; 0.706 (inactive) in assay [9]; 0.218 in assay [10]; -0.581 in assay [11]; -0.959 in assay [12]; -0.184 in assay [13]. In addition, the z-score in assay [14] was -1.71; in [15], -4.43; in assay [16], -2.15; in assay [17], 0.124 (inactive); in assay [18], -1.22; in assay [19], -1.03. For the same compound, the z-score in assay [20] is -0.0149 (inactive). In addition, the composite z-score in assay [2] turned out to be 0.156.
As for `O=C1C2C=CC(C(O)c3cccs3)N(Nc3ccccc3)C2C(=O)N1c1ccccc1` (stereo not given), the z-score was -0.597 (inactive) in [1]; 2.55 (inactive) in assay [3]; 0.52 (inactive) in [4]; 0.916 (inactive) in assay [5]; -0.423 (inactive) in [6]; 2.34 in assay [7]. The z-score is -2.63 (inactive) in assay [8]; -3.57 (inactive) in assay [9]; -3.35 in assay [10]; -0.125 in [11]; 0.715 in assay [12]; -0.379 in [13]. The z-score in [14] was 0.473; in [15], 0.502; in assay [16], -1.72; in assay [17] it was 0.673 (inactive); in [18] it was -0.18; in assay [19], -0.542. The z-score in [20] is -0.919 (inactive). The composite z-score in [2] turned out to be 0.328.
Regarding `C=CCOC(=O)[C@H]1[C@@H]2C(=O)O[C@@H](c3ccccc3)[C@@H](c3ccccc3)N2[C@@H](c2ccc(OCCOC(=O)[C@@H]3C[C@@H]4C(=O)N[C@@H](CC(C)C)C(=O)N4[C@@H]3c3ccc(O)cc3)cc2)[C@]12C(=O)Nc1ccc(I)cc12`, the z-score in assay [1] was 0.833 (inactive); in assay [3], 2.77 (inactive); in assay [4] it was 1.33 (inactive); in assay [5] it was 2.31 (inactive); in [6] it was -1.46 (inactive); in assay [7] it was 1.09. In addition, the z-score in assay [8] is 0.894 (inactive); in assay [9], 0.499 (inactive); in assay [10], 1.4; in assay [11], 0.13; in assay [12], 0.283; in [13] it was 1.55. The z-score in assay [14] is 0.345; in [15], -0.207; in assay [16] it was -1.78; in assay [17], 1 (inactive); in assay [18], -0.438; in [19] it was -0.961. Also, the z-score in [20] was -0.629 (inactive). For the same compound, in [2], the composite z-score amounted to 0.106.
Take `C=CCC(OC(C)=O)[C@@H]1[C@@H](N(Cc2cccc3ccccc23)C(=O)c2cccc3ccccc23)c2cc(OCCCO)ccc2N1C(=O)Cc1ccc2ccccc2c1` (stereo not given in full): the z-score in assay [1] was -0.341 (inactive); in [3], 0.704 (inactive); in assay [4], 0.0473 (inactive); in [5], 1.02 (inactive); in assay [6] it was 0.334 (inactive); in [7], 0.326. In addition, the z-score is -1.93 (inactive) in assay [8]; -0.859 (inactive) in assay [9]; -2.79 in [10]; -0.612 in [11]; -0.151 in assay [12]; -0.663 in [13]. For the same compound, the z-score in assay [14] is 0.0031; in assay [15], -1.9; in [16], 2.09; in [17], -0.0423 (inactive); in assay [18], 0.00587; in [19], -0.00493. For the same compound, the z-score in assay [20] was -0.0737 (inactive). This compound registered a composite z-score in assay [2] of 0.211.
In the case of `C[C@H]1C2[C@H](Cc3ccccc3)NC(=O)[C@]23C(=O)NCC(=O)N2CCC[C@H]2C(=O)NC/C=C\C/C=C/C3[C@@H]2O[C@]12C` (stereo not given in full), the z-score in [1] was 0.822 (inactive); in assay [3] it was -0.0865 (inactive); in assay [4] it was -0.387 (inactive); in assay [5], -0.62 (inactive); in assay [6] it was -0.113 (inactive); in assay [7] it was 0.255. Moreover, the z-score was 0.212 (inactive) in assay [8]; 1.07 (inactive) in [9]; 0.649 in assay [10]; 0.379 in assay [11]; 0.491 in assay [12]; 0.409 in [13]. Besides, the z-score is 0.163 in assay [14]; -0.547 in assay [15]; -0.324 in [16]; 0.0628 (inactive) in assay [17]; -1.03 in assay [18]; 0.227 in [19]. Also, in assay [20], the z-score was 0.87 (inactive). Moreover, the composite z-score in [2] was -0.193.
Regarding `C=C(CCCC)/C(=C/C[C@H](OC(C)=O)c1cccc(OCCO)c1)c1cc(C(=O)OC)ccc1OC`, the z-score was 1.19 (inactive) in assay [1]; 21 (active) in assay [3]; 3.75 (inactive) in assay [4]; 2.43 (inactive) in assay [5]; 1.21 (inactive) in assay [6]; -0.377 in assay [7]. For the same compound, the z-score was 1.39 (inactive) in assay [8]; 1.02 (inactive) in [9]; -0.963 in assay [10]; 2.28 in assay [11]; 0.477 in assay [12]; 0.651 in [13]. Also, the z-score in assay [14] was -0.965; in assay [15], -2.14; in [16], 2.19; in assay [17], 0.18 (inactive); in [18], -0.111; in [19], 0.309. For the same compound, the z-score in [20] was 2.7 (inactive). Besides, the composite z-score in assay [2] was -0.007.
